Compound activity: PubChem BioAssay, National Center for Advancing Translational Sciences (NCATS)
The list is not random: actives were taken first. Their share in the collection is about 1.5%.
FEN1 inhibitor: inhibitors of human flap endonuclease 1; Potency, µM (top dose mostly 114 µM), actives largely listed as inhibitors; P39748; actives 0.35% (n = 390,000); Recombinant FEN1 flap cleavage, fluorescence, 15 min; AID 588795; also: nearly all actives have a fitted effect of over 65% in size
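Enzyme 10 nM, 15 min RT preincubation with compound; start with substrate 50 nM final; reads at 0 and 15 min; qHTS titration, four-parameter Hill fit.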
RECQ1 inh: inhibitors of human RECQ1 DNA helicase; RECQ1 DNA unwinding, red fluorescence kinetic read; actives 0.54% (n = 240,000); P46063; Potency, µM (top dose mostly 57.3 µM), usual class: inhibitors; also: nearly all actives have a fitted effect of over 30% in size
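50 nM RECQ1T1 preincubated 15 min with compound in Tris pH 8.0 buffer with MgCl2, DTT, Tween-20 and 2.5 ug/ml poly(dI-dC); started with 200 nM TAMRA/BHQ-2 forked duplex and 2 mM ATP. Unwinding read as fluorescence (525/598 nm), two reads 2 h apart.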
BLM helicase inh: blocks DNA unwinding by human BLM helicase; actives 0.2% (n = 350,000); recombinant BLM DNA unwinding, fluorescence dequenching; AID 2528; Potency, µM (highest dose often 56.1 µM), most hits filed as inhibitors; also: nearly all actives have a fitted effect of over 35% in size
WRN inhibitor: blocks human WRN helicase | actives 0.46% (n = 360,000) | Q14191 | Potency, µM (series often up to 114 µM), usual class: inhibitors | WRN helicase unwinding, fluorescent forked duplex, kinetic; also: nearly all actives have a fitted effect of over 55% in size
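Fluorescence dequenching readout, ex 525 nm/em 598 nm, kinetic mode: forked duplex DNA (100 nM final) with adjacent fluorophore and quencher unwound by WRN (20 nM final) with 2 mM ATP. Compound preincubation 15 min, room temperature.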
PI5P4K alpha inh: inhibitors of human PI5P4K alpha; max response, %; P48426; actives 1.2% (n = 330,000); AID 652105; PI5P4Kalpha enzyme, ADP-Glo luminescence, 60 min; stronger effect = lower value; active = max response of -50% or lower; inconclusive = between -30% and -50%; inactive = -30% or higher; also: value at the top dose of about 77 µM
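Compounds were pin-transferred onto PI5P4Kalpha and substrate in HEPES pH 7.4 buffer with EGTA, CHAPS and 5% DMSO. ATP (5 microM final) started the reaction, which ran 60 minutes at room temperature before ADP-Glo detection.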
APE1 inh: blocks human APE1 abasic DNA cleavage; P27695; Potency, µM (highest dose often 65.8 µM), most hits filed as inhibitors; actives 0.35% (n = 350,000); recombinant APE1, TAMRA/BHQ-2 abasic DNA cleavage fluorescence; also: nearly all actives have a fitted effect of over 55% in size
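Incision of a quenched TAMRA/BHQ-2 THF abasic-site duplex (50 nM) by 0.75 nM APE1, after 15 min compound preincubation, measured as fluorescence increase over three 60 s reads. Values normalized to buffer, DMSO and NSC13755 control wells.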
A number is an active result; i = inactive; ? = inconclusive; nt = not tested or not shown; ! = repeats disagree; [ ] = remark or other dose. Unless noted, calls follow the shape of the dose curve; as a rule, active = well fitted curve in the direction sought with a large enough effect; inconclusive = small, poorly fitted or top-dose-only effect, or another doubt; inactive = no such curve, though single readings can be large; an effect the other way counts as inactive or inconclusive.

SMILES	FEN1 inhibitor	RECQ1 inh	BLM helicase inh	WRN inhibitor	PI5P4K alpha inh	APE1 inh
CC(C)C(=O)NC(=S)Nc1sc2c(c1C(N)=O)CCCC2	i	i	i	?	-54.2	i
CC1(C)Cc2c(sc3ncn4c(=S)[nH]nc4c23)CO1	i	i	i	i	-53.2	i
CCCN1CCC(=O)N(C(CSc2ccc(Br)cc2)CC(C)C)CC1 (configuration not stated)	i	i	i	nt	nt	i
COc1cc(SSc2cc(OC)cc([N+](=O)[O-])c2N)c(N)c([N+](=O)[O-])c1	?	i	i	i	-93.5	i
NC(=S)n1[nH]c(-c2ccc([N+](=O)[O-])cc2)c(N=Nc2cccc(Cl)c2)c1=O	50.1µM	i	i	i	-78.5	i
CCOc1cc(Br)cc(/C=C2\SC(=Nc3ccccc3)NC2=O)c1O	i	nt	i	i	-62.4	i
COc1ccc(C(=O)CSc2nnc(-c3ccco3)n2C)cc1	i	i	i	i	nt	i
COc1cc(/C=N/Nc2nc(-c3ccc(S(=O)(=O)N(C)C)cc3)cs2)ccc1O	?	i	i	i	i	i
CCC(CC)C(=O)N1CCc2cc(OC)c(OC)cc2C1COc1ccc2c(C)cc(=O)oc2c1 (configuration not stated)	i	nt	i	nt	nt	nt
COc1cccc2c1Oc1ncccc1N(c1ccc(C(=O)NCc3cccc(C)c3)s1)C2	i	nt	i	nt	nt	nt
O=Cc1ccc(C(=O)OCC(=O)NC(=O)Nc2ccccc2F)cc1	i	nt	nt	i	-56.6	i
O=C1C(Cl)=C(NS(=O)(=O)c2ccc([N+](=O)[O-])cc2)C(=O)c2ccccc21	i	i	i	79µM	i	i
Cc1nc(SCc2ccccc2Cl)c(C#N)c(C)c1C	i	nt	i	nt	nt	nt
COc1ccc(OC)c(-c2csc(NC(=O)COC(=O)c3ccc(NC(=O)CC#N)cc3)n2)c1	79µM	nt	nt	?	-61	15µM
CC(C)=CCC[C@@](C)(O)[C@H]1CC=C(C)CC1	nt	nt	nt	nt	nt	i
CCCNc1ccc(S(=O)(=O)N(CC)CC)cn1	i	i	i	i	i	i
CC(=O)c1ccc(N=Nc2ccc(C)cc2)cc1	i	i	i	i	i	i
O=S(=O)(O)c1ccc2c(N=Nc3ccc(S(=O)(=O)O)c4ccccc34)c(O)c(S(=O)(=O)O)cc2c1	10µM	nt	i	nt	nt	nt
N#Cc1ccc(CSc2nnc(NC(=O)C3CC(=O)N(c4ccc5c(c4)OCCO5)C3)s2)cc1 (configuration not stated)	i	28µM	i	i	i	14µM
O=C(NCCOCCn1c(=O)oc2ccccc21)Nc1ccc(F)cc1F	i	nt	i	nt	nt	nt
O=C(CSc1cn[nH]n1)Nc1cccc(C(=O)O)c1	i	nt	i	?	-64	i[12.4 µM]
CCOC(=O)c1c(NC(C)=O)sc2c(OCC(O)CN(CC)CC)c(Br)ccc12 (configuration not stated)	22.4µM	i	i	i[11.6 µM]	i	?
CC(C)(C)n1ncc2c(=O)n(Cc3cccc(C(F)(F)F)c3)cnc21	i	nt	nt	nt	nt	i
Cn1c2ccccc2c(=O)c2c(=O)n(C3CCCCCC3)c(C3CCCCC3)nc21	i	i	i	i	i	i
CCOC1=C2CN(S(=O)(=O)c3ccc(C)cc3)[C@H](c3cccc4ccccc34)C[C@H]2C(C#N)(C#N)C(C#N)(C#N)C1	nt	nt	nt	i	?	nt
SMILES	FEN1 inhibitor	RECQ1 inh	BLM helicase inh	WRN inhibitor	PI5P4K alpha inh	APE1 inh
C=CCN=c1scc(-c2ccco2)n1/N=C/c1ccc(O)c(O)c1O	?	i	i	50.1µM	-72.9	?
O=C(Nc1ccc(-c2n[nH]c(=S)o2)cc1)c1ccccc1Br	i	nt	i	i	-57.5	i
CCN(CC)c1ccc(C(=C2C=CC(=[N+](CC)CC)C=C2)c2ccccc2)cc1	i	i	i	45µM	i	i
Cc1cc(C)c2c(CC(=O)Nc3ccc(S(=O)(=O)Nc4nc(C)cc(C)n4)cc3)coc2c1	i	nt	i	nt	nt	nt
COc1cc2c(NC3CCN(C)CC3)nc(N3CCCCC3)nc2cc1OCCOCCN1CCCC1	20µM	nt	nt	nt	nt	nt
CCOC(=O)c1c(C)oc2c1c(CN1CCN(CCO)CC1)c(O)c1ccccc12	i	i	i	?	-98	i
CCOC(=O)COc1ccccc1/C=C\[N+](=O)[O-]	i	i	i	32µM	i	i
Cc1nn(Cc2c(F)cccc2Cl)c(C)c1NC(=O)C1CC1	i	i	i	i	i	i
CO/N=C(\C(=O)N[C@@H]1C(=O)N2C(C(=O)[O-])=C(C[n+]3cccc4c3CCC4)CS[C@H]12)c1csc(N)n1	nt	nt	i	nt	nt	nt
Cc1ccc(S(=O)(=O)/N=C2/NC(=O)/C(=C\c3cc(Br)cc(Br)c3O)S2)cc1	28.2µM	nt	?	20µM	-78.2	i
